Reference: PubChem BioAssay (NCATS)
Results filed as inconclusive are left out. Activity calls are given as the source filed them. Unless noted, calls follow the shape of the dose curve; as a rule, active = well fitted curve in the direction sought with a large enough effect; inconclusive = small, poorly fitted or top-dose-only effect, or another doubt; inactive = no such curve, though single readings can be large; an effect the other way counts as inactive or inconclusive.

What was measured:
[1] = Cell Viability - BJ (AID 421; calls by dose curve;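 also: potency is read from the fitted curve at half-maximal effect; cells exposed to compound for 40 hours at 37 °C before readout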); settings: BJ fibroblast viability, qHTS
How it was run: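 Luminescent ATP signal (CellTiter-Glo, 20 min at room temperature) served as the read-out of viable BJ cells after 40 hours of compound treatment. Responses were scaled between DMSO and 100 uM tamoxifen, and AC50 values were obtained by Hill modeling.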

[2] = Cell Viability - Jurkat (AID 426;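 active = dose-dependent loss of cell ATP signal giving a full or clear fitted curve, ranked by lower potency value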;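 also: potency is read from the fitted curve at half-maximal effect; cells exposed to compound for 40 hours at 37 °C before ATP read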); settings: qHTS
How it was run: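 Luminescent ATP read-out (CellTiter-Glo, 20 min at room temperature) after 40 hr compound exposure at 37 °C of Jurkat E6-1 cells, 5000/well. Decreased ATP taken as cytotoxicity; AC50 from standard Hill equation.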

[3] = Cell Viability - Hek293 (AID 427;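 active = compounds whose dose-response curve shows a full or clear partial loss of cell viability, called from curve shape rather than a numeric limit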;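 also: potency is read from the fitted curve at half-maximal effect; cells exposed to compound for 40 hours at 37 °C before reading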); settings: qHTS
How it was run: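 Luminescent ATP read-out (CellTiter-Glo, 20 min RT) after 40 hr compound exposure at 37 °C in complete medium. Signal normalized to DMSO (basal) and 100 uM tamoxifen (100% inhibition); concentration-response fitted with the standard Hill equation to give AC50.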

[4] = Cell Viability - MRC5 (AID 434; calls by dose curve;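 also: potency is read from the fitted curve at half-maximal effect; cells exposed to compound for 40 hours at 37 °C; potency reflects cytotoxicity seen as loss of intracellular ATP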); settings: MRC5 lung fibroblast viability, qHTS
How it was run: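 AC50 values come from Hill-equation fits of intracellular ATP loss, measured by CellTiter-Glo luminescence. Normal lung fibroblasts (MRC5) had 40 hr compound treatment at 37 C, normalized between DMSO and 100 uM tamoxifen.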

[5] = Cell Viability - SK-N-SH (AID 435; calls by dose curve;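 also: potency is read from the fitted curve at half-maximal effect; compound exposure lasted 40 h at 37 °C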); settings: SK-N-SH neuroblastoma cell viability qHTS
How it was run: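 Cells seeded at 1500 per well and incubated 5 hr at 37 °C. Compound added, then 40 hr at 37 °C. CellTiter-Glo added, 20 min at room temperature, luminescence read.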

[6] = biological target: Mitogen-activated protein kinase 10 (Mus musculus) (UniProt Q61831); test: JNK3 AlphaScreen Assay (AID 530; active = well fitted curve in either direction with a large enough effect, not every such curve was filed as active;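 also: kinase came from lysate of stimulated human HepG2 cells; signal reports phosphorylation of biotinylated GST-cJun 1-79 at Ser73 with 10 µM ATP; % is scaled to controls: 0 for no effect and ±100 for the full control effect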)
How it was run: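 Kinase buffer: 20 mM Tris-HCl pH 7.6, 10 mM MgCl2, 1 mM DTT, 0.1 mM Na3VO4, 0.01% Tween-20; ATP 10 uM. Substrate biotin-GST-cJun(1-79), enzyme from activated HepG2 lysates. Detection by Ser73 phospho-antibody AlphaScreen.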

[7] = Cell Viability - N2a (AID 540); settings: N2a mouse neuroblastoma cell viability; activity change, negative = cytotoxicity: at 92.2 µM (top of the series);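 also: cells exposed to compound for 40 h at 37 °C; plate controls were DMSO alone for no effect and tamoxifen control for full effect; nearly all actives have a fitted effect of over 45% in size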
How it was run: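 N2a mouse neuroblastoma, 1500 cells/well, 5 hr settle; compound 40 hr, 37 °C; CellTiter-Glo 20 min RT; luminescence; Hill-fit AC50.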

[8] = Cell Viability - NIH 3T3 (AID 541); settings: NIH 3T3 cell viability, qHTS; activity change, negative = cytotoxicity: at 92.2 µM (top of the series);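 also: plate controls were DMSO alone for no effect and tamoxifen positive control for full effect; nearly all actives have a fitted effect of over 25% in size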
How it was run: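 qHTS format; 40 hr compound exposure, 37 °C; CellTiter-Glo luminescence (cellular ATP) read-out after 20 min at RT. Decrease in ATP = cytotoxicity; AC50 from standard Hill fit.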

[9] = Cell Viability - HUV-EC-C (AID 542); also: % is scaled to controls: 0 for no effect and ±100 for the full control effect; nearly all actives have a fitted effect of over 35% in size
How it was run: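 Luminescent ATP read-out (CellTiter-Glo, 20 min room temperature) after 40 hr compound treatment of HUV-EC-C cells at 37 °C. Concentration-response data fitted with the standard Hill equation to give AC50; tamoxifen and doxorubicin served as positive controls.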

[10] = Cell Viability - SH-SY5Y (AID 544); settings: SH-SY5Y neuroblastoma cell viability; viability change, negative = cytotoxic: at 92.2 µM (top of the series); also: nearly all actives have a fitted effect of over 55% in size
How it was run: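 SH-SY5Y, 1500 cells/well, 5 hr pre-incubation 37 °C; cpd 40 hr 37 °C; CellTiter-Glo 20 min RT; luminescence (ATP) read. qHTS concentration-response, Hill fit → AC50. Tamoxifen, doxorubicin as positive controls.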

[11] = Cell Viability - Renal Proximal Tubule (AID 545); settings: renal proximal tubule cells viability; activity change, negative = cytotoxicity: at 91.7 µM (top of the series) unless noted; also: nearly all actives have a fitted effect of over 40% in size
How it was run: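 Cytotoxicity is scored as a concentration-dependent drop in cellular ATP in primary rat renal proximal tubule cells exposed for 40 hr. AC50 derives from Hill modelling.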

[12] = Cellular Toxicity (caspase-3) HepG2 (AID 654);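 also: cells exposed to compound for 16 hours before reading; 0% = DMSO alone and 100% = caspase signal from 100 µM tamoxifen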
How it was run: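 Luminescent Caspase-Glo 3/7 readout after 16 hr compound exposure of human hepatocellular carcinoma HepG2 cells at 37 °C; qHTS concentration-response, normalized DMSO = 0%, 100 uM tamoxifen = 100%; AC50 by standard Hill equation.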

[13] = Cellular Toxicity (caspase-3) Jurkat (AID 655); settings: Jurkat caspase-3 activation, luminescence; caspase-3 activation: at 92.2 µM (top of the series), DMSO = 0%, tamoxifen = 100%;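 also: potency is read from the fitted curve at half-maximal effect; cells exposed to compound for 16 h at 37 °C before reading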
How it was run: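 Caspase 3/7 activation is scored as increased luminescence in Jurkat cells cultured with compound for 16 hours in complete medium. AC50 values come from Hill fits of qHTS concentration-response data normalized to DMSO and 100 uM tamoxifen controls.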

[14] = Cellular Toxicity (caspase-3) HUV-EC-C (AID 656)
How it was run: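 Read-out: luminescence proportional to caspase 3/7 activity, measured 20 min after adding Caspase-Glo 3/7 reagent. Cells (HUV-EC-C) had received compound for 16 hr at 37°C. Increases relative to DMSO and 100 uM tamoxifen gave concentration-response AC50 values.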

[15] = Cellular Toxicity (caspase-3) SHSY5Y (AID 657)
How it was run: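 Cells plated and incubated 5 h at 37 °C, dosed over a concentration range, incubated 16 h, then given Caspase-Glo 3/7 reagent for 1 h at room temperature before luminescence reading. Staurosporine (10 uM) defined full stimulation.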

[16] = Cellular Toxicity (caspase-3) Mesangial (AID 660); settings: Potency: caspase-3 activation;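 also: cells exposed to compound for 16 h before the caspase read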
How it was run: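 Luminescent Caspase-Glo 3/7 readout (aminoluciferin substrate cleavage, 20 min RT) after 16 h compound exposure at 37 °C of normal human mesangial cells. Signal increase normalized between DMSO basal and 100 uM tamoxifen; Hill-equation AC50.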

[17] = Cellular Toxicity (caspase-3) H-4-II-E (AID 663); settings: H-4-II-E rat hepatoma, scaled: DMSO 0%, 100 µM tamoxifen 100%; at 92.2 µM (top of the series);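 also: cells exposed to compound for 16 hr before readout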
How it was run: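 Caspase 3/7 activation measured by luminescent aminoluciferin substrate cleavage after 16 hr compound treatment of H-4-II-E cells in complete medium. Increase normalized between DMSO (basal) and 100 uM tamoxifen (100%); Hill-equation AC50 from concentration-response.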

[18] = Cellular Toxicity (caspase-3) Hek293 (AID 664); settings: HEK293 caspase-3 activation, DMSO = 0%, 100 µM tamoxifen = 100%; at 92.2 µM (top of the series);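 also: cells exposed to compound for 16 h at 37 °C before readout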
How it was run: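 Luminescent Caspase-Glo 3/7 readout (aminoluciferin release) in HEK293 cells after 16 h compound treatment, 37 °C. Normalization: DMSO = basal, 100 uM tamoxifen = 100% stimulation. Concentration-response fitted with standard Hill equation for AC50.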

[19] = Cellular Toxicity (caspase-3) N2a (AID 665);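 also: compound exposure lasted 16 h at 37 °C before readout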
How it was run: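 Luminescent Caspase-Glo 3/7 readout in N2a mouse neuroblastoma cells after 16 h compound exposure at 37 °C. Signal scaled to DMSO (basal) and 10 uM staurosporine (100%). Concentration-response fitted with Hill equation for AC50.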

[20] = Cellular Toxicity (caspase-3) NIH 3T3 (AID 666);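 also: 0% = DMSO basal and 100% = 100 µM tamoxifen stimulation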
How it was run: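 NIH 3T3, 1000 cells/well, 5 hr settle then 16 hr compound at 37°C; Caspase-Glo 3/7, 20 min RT, luminescence. DMSO = basal, 100 uM tamoxifen = 100%. Hill-equation AC50, qHTS.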

[21] = Cellular Toxicity (caspase-3) Renal Proximal Tubule (AID 667); settings: renal proximal tubule cells; at 91.7 µM (top of the series) unless noted;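 also: cells exposed to compound for 16 hours at 37 °C before detection; 0% = DMSO basal and 100% = 10 µM staurosporine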
How it was run: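 In qHTS format, rat primary proximal tubule cells seeded at 1000 per well are exposed to compounds for 16 hours at 37 °C. An increase in Caspase-Glo 3/7 luminescence indicates caspase activation.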

[22] = Cell Viability - LYMP2-001 (AID 921); also: potency is read from the fitted curve at half-maximal effect; nearly all actives have a fitted effect of over 70% in size
How it was run: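 qHTS, 1536-well; lymphoblastoid cells, 24 hr compound, 37 C; ATP by CellTiter-Glo, 30 min RT; luminescence; Hill-fit AC50.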

[23] = MultiTox-Fluor Cytotoxicity Assay - LYMP1-001 - Dead Cells (AID 946);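 also: 0% = DMSO and 100% = tetraoctylammonium bromide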
How it was run: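 AC50 from Hill fit of concentration-response; data normalized to DMSO (basal) and 15 uM tetraoctylammonium bromide (100%). LYMP1-001 lymphoblastoid cells, 2500/well, 16 hr compound at 37 C; dead-cell protease fluorescence, Ex/Em 485/520.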

[24] = MultiTox-Fluor Cytotoxicity Assay - LYMP1-001 - Live Cells (AID 947);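 also: 0% = DMSO only and full inhibition = tetraoctylammonium bromide control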
[25] = Cell Viability - LYMP1-002 - Assay at 16 hr (AID 948);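 also: 0% = DMSO alone and full effect = 92 µM tetraoctylammonium bromide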
How it was run: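 Acute cytotoxicity is scored as a concentration-dependent fall in intracellular ATP in a human lymphoblastoid line (LYMP1-002) after 16 hr compound exposure at 37 C, measured by luciferase luminescence.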

[26] = MultiTox-Fluor Cytotoxicity Assay - LYMP1-002 - Dead Cells (AID 960);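 also: 0% = DMSO and 100% = tetraoctylammonium bromide; nearly all actives have a fitted effect of over 60% in size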
How it was run: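 Readout: fluorescence at 485/520 from cell-impermeant bis-AAF-R110 cleaved by proteases leaking from damaged cells. LYMP1-002 lymphoblastoid line, 16 hr compound treatment at 37 C, concentration-response in qHTS format; Hill-equation AC50 values.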

[27] = MultiTox-Fluor Cytotoxicity Assay - LYMP1-003 - Dead Cells (AID 961);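 also: 0% = DMSO and 100% = tetraoctylammonium bromide; nearly all actives have a fitted effect of over 70% in size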
How it was run: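 Human lymphoblastoid LYMP1-003 cells (2500/well) were treated with compounds for 16 hr at 37 C in complete medium. Dead-cell protease release was read by bis-AAF-R110 fluorescence (Ex/Em 485/520). AC50 came from Hill fits, normalized to DMSO and 15 uM tetraoctylammonium bromide.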

[28] = MultiTox-Fluor Cytotoxicity Assay - LYMP1-003 - Live Cells (AID 962);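 also: 0% = DMSO only and full loss = 92 µM tetraoctylammonium bromide; cytotoxic hits lower the live-cell protease signal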
How it was run: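 Readout: live-cell fluorescence (Ex/Em=405/510) from GF-AFC cleavage after 60 min MultiTox-Fluor reagent at room temperature. Lymphoblastoid LYMP1-003 cells, 16 hr compound treatment, 37 C. Concentration-response fitted to standard Hill equation for AC50.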

[29] = Cell Viability - LYMP1-003 - Assay at 40 hr (AID 964); also: % is scaled to controls: 0 for no effect and ±100 for the full control effect; nearly all actives have a fitted effect of over 60% in size
How it was run: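 LYMP1-003 lymphoblastoid cells, 2500/well; 5 hr preincubation, 40 hr compound exposure, 37 C; CellTiter-Glo 30 min RT; luminescence; Hill-fit AC50. Positive control tetraoctylammonium bromide.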

[30] = Cell Viability - LYMP2-003 (AID 965);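 also: cells exposed to compounds for 24 h before reading; 0% = DMSO only and full effect = 92 µM tetraoctylammonium bromide; nearly all actives have a fitted effect of over 50% in size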
How it was run: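 Acute cytotoxicity is scored as a concentration-dependent drop in intracellular ATP, measured by luciferase luminescence in human lymphoblastoid cells treated for 24 hours at 37 C. AC50 values derive from Hill-equation modelling.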

[31] = Cell Viability - LYMP2-004 (AID 966);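 also: plate controls were DMSO only for no effect and tetraoctylammonium bromide control for full effect; nearly all actives have a fitted effect of over 65% in size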
How it was run: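 Luminescent ATP read-out (CellTiter-Glo, 30 min RT) after 24 hr compound exposure at 37 C; 2500 lymphoblastoid cells/well, complete medium. Decrease in ATP = cytotoxicity; AC50 from standard Hill model.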

[32] = Cell Viability - LYMP2-005 (AID 967);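 also: plate controls were DMSO only for no effect and 92 µM tetraoctylammonium bromide control for full effect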
How it was run: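 qHTS viability screen in LYMP2-005 cells: 24 h at 37 C with compound, ATP luminescence via CellTiter-Glo, AC50 from Hill curves.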

[33] = Cell Viability - LYMP2-009 (AID 968); also: potency is read from the fitted curve at half-maximal effect; nearly all actives have a fitted effect of over 55% in size
[34] = Cell Viability - LYMP2-011 (AID 969);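 also: potency is read from the fitted curve at half-maximal effect; cells exposed to compound for 24 hours; nearly all actives have a fitted effect of over 60% in size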
How it was run: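 Luminescent ATP read-out (CellTiter-Glo, 30 min RT) after 24 hr compound exposure at 37 C in human lymphoblastoid cells, 2500 cells/well. Decreasing ATP indicates cytotoxicity; AC50 from standard Hill fit.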

[35] = Cell Viability - LYMP2-013 (AID 970); also: potency is read from the fitted curve at half-maximal effect; nearly all actives have a fitted effect of over 55% in size
How it was run: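 CellTiter-Glo luminescence (cellular ATP) read after 30 min at RT. Cells: human lymphoblastoid line, 2500/well, 24 hr compound exposure at 37 C. Tetraoctylammonium bromide positive control; AC50 via standard Hill fit of qHTS titrations.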

[36] = Cell Viability - LYMP2-019 (AID 973); also: potency is read from the fitted curve at half-maximal effect; nearly all actives have a fitted effect of over 55% in size
How it was run: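 qHTS, 1536-well; 2500 cells/well; 5 hr pre-incubation, 24 hr compound exposure, 37 C; CellTiter-Glo added, 30 min RT; luminescence read; AC50 via standard Hill equation.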

N#CC(Cl)Cl
inactive: Potency [1] > 92 µM | Potency [3] > 92 µM | Potency [4] > 92 µM | Potency [5] > 92 µM | outcome [6] | activity change, negative = cytotoxicity [7] 13.8% | Potency [8] | Potency [9] | Potency [10] | Potency [11] | outcome [12] | outcome [14] | Potency [15] | Potency [16] | caspase-3 activation [17] 0.178% | outcome [19] | outcome [20] | caspase-3 activation [21] -4.27% [at 91.7 µM, primary cells freshly taken from rat, solvent-only wells 0%, staurosporine 100%] | Potency [23] | Potency [24] | Potency [25] | Potency [26] | Potency [27] | Potency [28] | Potency [29] | Potency [30] | Potency [31] | Potency [32]
active: Potency [2] 6.52 µM | Potency [13] 5.01 µM | caspase-3 activation [18] 72.2% | Potency [22] 10 µM | Potency [33] 15.8 µM | Potency [34] 20 µM | Potency [35] 20 µM | Potency [36] 15.8 µM
